Assay outcomes as filed in PubChem BioAssay.
An excerpt weighted towards active compounds, which were near 11% of everything screened.
IMPase Li cell: IMPase inhibition in cells with lithium potentiation; CHO-M1 cells, IP1 TR-FRET (IP-One), carbachol + lithium; Potency, µM (top dose mostly 59.4 µM), for the others: top-dose activity, negative = IMPase inhibition, hits mostly inhibitors; 210,000 tested, 0.35% active; AID 1457;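 also: IP1 builds up when IMPase is blocked and the TR-FRET signal falls; potency is read from the fitted curve at half-maximal effect; plate controls were basal vehicle for no effect and high inhibitor control for full effect; nearly all actives have a fitted effect of over 50% in size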
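Steps: plate 2000 CHO-M1 cells per well and culture 16–30 h; add compound and lithium; incubate 30 min, 37C; add d2-IP1 tracer and Eu cryptate anti-IP1 antibody in lysis buffer; read after 10 min at room temperature.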
ALOX12 inhib: 12-hLO (ALOX12) enzyme inhibition; P18054; purified 12-hLO, xylenol orange hydroperoxide absorbance; Potency, µM (top dose mostly 57.1 µM), without a hit: at the top dose activity change, negative = inhibition, most hits filed as inhibitors; 150,000 tested, 0.12% active; also: potency is read from the fitted curve at half-maximal effect; nearly all actives have a fitted effect of over 55% in size
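Hydroperoxide formation by human 12-lipoxygenase from 40 uM arachidonic acid was followed colorimetrically via ferric-xylenol orange complex, using the 573/405 nm absorbance ratio. Enzyme concentration was 150 nM, with 30 min reaction at room temperature.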
HPGD block: inhibitors of human 15-hydroxyprostaglandin dehydrogenase (HPGD). P15428. purified HPGD, NADH fluorescence kinetic, PGE2 substrate. Potency, µM, for the others: at the top dose activity change, negative = inhibition, most hits filed as inhibitors. 150,000 tested, 4.3% active. AID 894; active = well fitted inhibition curve with a large enough effect, not every such curve was filed as active; inconclusive = small, poorly fitted or top-dose-only effect, or another doubt; inactive = no such curve, though single readings can be large or run the other way; also: potency is read from the fitted curve at half-maximal effect
Target sequence (P15428 whole entry, looked up): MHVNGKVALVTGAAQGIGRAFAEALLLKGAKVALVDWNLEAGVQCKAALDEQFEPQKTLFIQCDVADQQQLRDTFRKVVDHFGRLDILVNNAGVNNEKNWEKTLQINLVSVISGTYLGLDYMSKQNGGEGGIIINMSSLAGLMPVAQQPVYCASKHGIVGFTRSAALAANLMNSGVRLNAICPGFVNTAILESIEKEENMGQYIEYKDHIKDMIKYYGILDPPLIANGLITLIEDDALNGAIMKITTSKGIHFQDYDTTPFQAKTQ
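20 nM HPGD preincubated 15 min at room temperature with compound in 50 mM Tris-HCl pH 8, 0.01% Tween 20. Started with 1 mM NAD+ and 30 uM prostaglandin E2; NADH fluorescence (360/450 nm) read 5 times over 30-s intervals, last minus first.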
PNC inhibitor: blocks assembly of the perinucleolar compartment; PC3M PTB-GFP, PNC prevalence imaging, 16 h; active compounds read low; activity change (PNC), negative = inhibition, % at 10 µM; 140,000 tested, 3.1% active;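 active = readout at or below -70, meaning at least 70% loss of cells showing the perinucleolar compartment, a nuclear body marking cancer cells; inconclusive = readout between -30 and a set limit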;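 also: plate controls were DMSO wells for no effect and camptothecin positive control wells for full effect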
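Compounds are pinned in duplicate onto adhered PC3M cells stably expressing GFP-tagged PTB and incubated 16 h at 37 C. Cells are then fixed, nuclei stained with Hoechst, and PNC-positive cells counted.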
ALDH1A1 block: inhibitors of human aldehyde dehydrogenase 1A1; Potency, µM (titrated, usually from 75.3 µM), without a hit: at the highest dose activity, negative = inhibition, most hits filed as inhibitors; Purified ALDH1A1, NADH fluorescence, propionaldehyde substrate; P00352; AID 1030; 220,000 tested, 7.3% active; active = well fitted inhibition curve with a large enough effect, not every such curve was filed as active; inconclusive = small, poorly fitted or top-dose-only effect, or another doubt; inactive = no such curve, though single readings can be large or run the other way;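 also: potency is read from the fitted curve at half-maximal effect; plate controls were no enzyme wells and a reference inhibitor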
IMPase inh: IMPase inhibition in cells; CHO-M1 cells, IP1 accumulation, HTRF TR-FRET ratio; inhibition (IP1 accumulation), % at 46.1 µM; 120,000 tested, under 10 active; AID 901; active = well fitted curve in the direction sought with a large enough effect in the signal ratio, not every such curve was filed as active; inconclusive = small, poorly fitted or top-dose-only effect, or a change in a side signal; inactive = no such curve, though single readings can be large or run the other way; the % refers to the signal ratio;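 also: cells stimulated with carbachol in lithium chloride buffer; plate controls were DMSO basal wells for no effect and reference inhibitor wells for full effect; higher means more IMPase inhibition seen as more IP1 and lower FRET ratio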
Target sequence (P97697 whole entry, looked up): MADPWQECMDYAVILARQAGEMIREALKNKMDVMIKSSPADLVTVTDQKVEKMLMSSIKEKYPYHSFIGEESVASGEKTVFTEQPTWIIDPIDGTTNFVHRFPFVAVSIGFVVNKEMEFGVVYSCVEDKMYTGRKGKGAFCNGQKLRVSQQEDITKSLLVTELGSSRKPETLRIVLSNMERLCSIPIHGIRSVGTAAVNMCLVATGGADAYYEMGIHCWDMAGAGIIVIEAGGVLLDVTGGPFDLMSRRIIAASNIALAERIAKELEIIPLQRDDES
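Elevated IP1 in lysates lowers TR-FRET signal (665/620 ratio and 620 channel reported). Cells were CHO-M1, given carbachol (50 uM as added) plus 50mM LiCl, pH 7.4, 30 min, 37C; compounds titrated up to 46 uM; AC50 by Hill equation.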
* = called active by the depositor; ? = inconclusive; . = no result given; [ ] = dose if it differs, or a comment. Unless noted, calls follow the shape of the dose curve; as a rule, active = well fitted curve in the direction sought with a large enough effect; inconclusive = small, poorly fitted or top-dose-only effect, or another doubt; inactive = no such curve, though single readings can be large; an effect the other way counts as inactive or inconclusive. Unless noted, % is scaled to controls: 0 for no effect and ±100 for the full control effect.

SMILES	IMPase Li cell	ALOX12 inhib	HPGD block	PNC inhibitor	ALDH1A1 block	IMPase inh
c1ccc(-c2nc(CSc3n[nH]c(-c4cccs4)n3)cs2)cc1	4.8%[38.3 µM]	-2.7%	3.98µM*	?	?	0.7
COc1ccccc1Nc1nc(-c2sc(NC(=O)c3cccc(Cl)c3)nc2C)cs1	12.0%[38.3 µM]	-6.7%	-22.3%	2.3	?	1.1
O=Cc1ccc(-n2nncc2-c2ccc([N+](=O)[O-])cc2)cc1	11.3%	.	.	.	12.6µM*	.
Cc1cc(-n2c(C)cc(C(=O)CSc3nnnn3-c3ccccc3)c2C)no1	4.9%[38.3 µM]	-7.1%	-12.3%	-16.3	7.08µM*	5.6
COCc1n[nH]c(=S)n1-c1ccccc1	-5.3%[38.3 µM]	7.1%	-3.0%	3.6	1.3%	1.3
COc1ccc(NC(=O)c2sccc2SCc2cccc(C(F)(F)F)c2)cc1	22.0%	-5.4%	?	16.9	-5.6%	15.3
COc1ccccc1Nc1nc(-c2cccc(N3C(=O)c4ccccc4C3=O)c2)cs1	-0.5%	-5.7%	-9.1%	15.4	?	6.0
CCCC(c1nnnn1C1CCCC1)N1CCN(C(=O)c2ccco2)CC1 (centres undefined)	12.3%[38.3 µM]	-3.3%	1.5%	-21.3	?	7.8
COC(=O)CN1C(=O)N/C(=C/c2ccc(C)o2)C1=O	3.2%	.	.	.	17.8µM*	.
Cc1cc(C(=O)OCC(=O)c2cccc([N+](=O)[O-])c2)c2ccccc2n1	1.0%	-1.3%	-23.6%	?	-2.3%	-6.9
Nc1nnc(CCS(=O)(=O)c2cc(Cl)ccc2Cl)s1	29.2%[38.3 µM]	0.0%	-20.5%	?	25.1µM*	-11.6
Cc1ccc(/C=C/C(=O)NCc2ccc3c(c2)OCO3)o1	12.1%	-1.9%	?	-18.8	?	.
CC(C)CO/N=C1/[C@H]2O[C@@H]2[C@@H](O)[C@H]2[C@H]1CCn1c(=O)n(-c3ccccc3)c(=O)n12	.	.	.	.	10.0%[13.5 µM]	.
COc1ccc(C(=O)Nc2ccc(C(=O)OCC(=O)c3ccccc3)cc2)cc1	-2.7%[38.3 µM]	1.5%	-10.9%	10.8	0.7%	2.7
CC1CCCN(C(=O)c2ccc(CNc3c(N4CCCCC4)c(=O)c3=O)cc2)C1 (centres undefined)	4.6%[38.3 µM]	-0.4%	0.282µM*	6.6	?	-1.8
O=C(CCCOc1ccccc1)NCCc1ccccc1	-1.8%	.	.	.	4.3%	.
COc1ccc(C(=O)N(C)c2c(C)n(C)n(-c3ccccc3)c2=O)cc1OC	19.5%	.	.	.	7.3%	.
O=C1C2C3C=CC(C4CC34)C2C(=O)N1/N=C/c1ccc(-c2ccc([N+](=O)[O-])cc2)o1 (centres undefined)	14.3%	.	.	.	-1.6%	.
Cn1nc(-c2ccc(N3CCN(CCO)CC3)c([N+](=O)[O-])c2)c2ccccc2c1=O	5.2%	.	.	.	4.47µM*	.
CC1=NN(c2ccccc2)C(=O)C1N=Nc1ccccc1 (centres undefined)	1.7%	-2.8%	-1.0%	-9.0	19.2%	.
COc1cc2c(cc1OC)C1C(=O)c3c(cc4c(c3O)C=CC(C)(C)O4)OC1CO2 (centres undefined)	12.3%	-4.0%	-13.2%	.	2.4%	.
CCOC(=O)C(N)CSC1CC(=O)N(c2ccc(C(=O)OC)cc2)C1=O (centres undefined)	-41.1%[38.3 µM]	2.8%	-9.7%	-1.6	7.08µM*	?
O=C(CCS(=O)(=O)c1ccccc1)Nc1ccc(-c2nc3ccccc3s2)c(O)c1	11.2µM*	1.8%	-8.2%	-28.4	-3.2%	.
NC(=O)COC(=O)c1ccc2c(c1)S(=O)(=O)N=C1CCCCCN12	4.4%	0.4%	-7.1%	-1.2	8.91µM*	.
CCCc1nc2nc(C)c(NS(=O)(=O)c3ccc(CC(C)C)cc3)c(=O)n2[nH]1	.	.	.	.	.	1.8
SMILES	IMPase Li cell	ALOX12 inhib	HPGD block	PNC inhibitor	ALDH1A1 block	IMPase inh
CCS(=O)(=O)c1ccc2oc(SCC(=O)Nc3ccc(OC)cc3OC)nc2c1	-5.5%	.	.	.	6.5%	.
COc1cccc(Nc2ncc3nc(-c4cccs4)c(=O)n(C[C@H]4CCCO4)c3n2)c1	5.0%	.	.	.	-0.9%	.
Cc1ccc(SCC(=O)NCCN2C(=O)CSC2=O)c(C)c1	-0.9%	9.7%	-5.3%	-100.0*	-1.2%	-2.6
COc1cccc(C(=O)N/N=C(\CC(C)C)c2ccccc2)c1	4.3%	3.3%	-6.0%	?	2.0%	.
Cc1ccc(C)c(OCCCC(=O)Nc2ccccc2C(N)=O)c1	2.0%	.	.	.	23.8µM*	.
CCCCOC(OCCCC)[C@H](O)CSc1ccc2ccccc2c1	.	.	.	.	4.1%[13.5 µM]	.
Cc1cccc(OCC(=O)Nc2ccc(N3CCCC3)cc2)c1C	7.5%[38.3 µM]	-14.9%	-0.2%	24.5	12.6µM*	12.2
CNc1nc(-c2ccc3c(c2)CCN3S(=O)(=O)c2ccccc2)c(C)s1	13.0%	.	.	.	8.91µM*	.
Cc1ccc(OCC(=O)NCC(=O)n2nc(C)cc2C)cc1	-3.6%[38.3 µM]	-2.7%	-1.9%	-3.3	3.2%	-0.1
O=C(O)C1CC=CCC1C(=O)N1CCN(c2nc(-c3ccccc3Cl)c3cc(Br)ccc3n2)CC1 (centres undefined)	11.2µM*	-11.2%	-20.1%	-4.9	?	?
Oc1oc(-c2ccc(Br)cc2)nc1C=Nc1ccc(Br)cn1	1.2%	.	.	.	-15.5%	.
COc1ccc(CN=C2NN=C(c3ccccc3)CS2)cc1	10.3%	.	.	.	4.47µM*	.
CCNc1ncc2nc(-c3cn(C)c4ccccc34)c(=O)n(Cc3ccc(F)cc3)c2n1	0.2%	.	.	.	-7.4%	.
COc1cc(/C=C2/C(=O)NN(c3cccc(C)c3)C2=O)ccc1OC(=O)c1ccco1	18.8%	?	2µM*	-7.5	3.16µM*	?
c1ccc2nc(-c3nc4ccccc4o3)ccc2c1	33.4%[38.3 µM]	-2.2%	?	-106.5*	?	6.5
CCCCNC(=O)c1ccccc1C(=O)NCCCC	13.0%[38.3 µM]	0.6%	-1.3%	?	12.9%	-6.2[1.84 µM]
Cc1ccc(-n2c(C)cc(C(=O)COC(=O)c3ccc[nH]c3=O)c2C)cc1	-2.9%	-1.5%	-4.5%	-82.0*	13.8%	.
O=C(COC(=O)Cn1cnc2ccccc21)Nc1ccc2c(c1)OCCO2	-10.0%[38.3 µM]	-3.2%	-6.3%	32.8	28.2µM*	-2.4
COC(C(C)/C=C/CC(=O)OCCCc1ccccc1)C1CCCCC1 (centres undefined)	.	.	.	.	7.8%[13.5 µM]	.
Cc1[nH]c(=O)[nH]c(=O)c1S(=O)(=O)N1CCCC(C(=O)N2CCN(c3ccccc3Cl)CC2)C1 (centres undefined)	27.3%[38.3 µM]	-6.8%	-25.4%	-17.3	2.9%	0.3
